# Experimental data published in PubChem BioAssay (EPA / NIEHS).
# Where “and” joins values, the source holds several entries; their conditions need not be identical. Equal entries are not always repeated. Results filed as inconclusive are left out. Calls of active or inactive are those of the source. Rule for the calls: active = hit-call score of the fitted dose curve at least 0.9, where 1 is the maximum; inconclusive = response in the unintended direction; inactive = score below 0.9.
# Test system: not listed separately
# Test: TOX21_p53_BLA_p4_viability: Viability Assessment in the Tox21 HCT-116 p53 Agonism Beta-lactamase Assay, Phase 4 (AID 2283597);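 note: hits lower the luminescence signal meaning cytotoxicity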
# Summary of the method: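 Luminescent ATP readout (CellTiter-Glo, 30 min, room temperature) in the same wells as the p53 bla ratio. HCT116 cells were treated for 16 h at 37C with DMSO-dissolved compounds.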
SMILES,outcome,AC50
Oc1ccc(/C=C/c2cc(O)cc(O)c2)cc1,inactive,–
O=C(O)c1ccc2c(c1)C(=O)OC2=O,inactive,–
N=C1C=CC(=C(c2ccc(N)cc2)c2ccc(N)cc2)C=C1,inactive,–
CC1(C)[C@@H]2CC[C@@]1(C)C(=O)C2,inactive,–
Oc1ccc(-c2ccccc2)c(Cl)c1,–,60.8 µM (active)
C=C(C)C(=O)OCCOC(=O)C(=C)C,inactive,–
Oc1c(Cl)cc(Cl)c(Cl)c1Cl,inactive,–
O=C(O)C1CCC(C(=O)O)CC1 (stereo not given),–,82.4 µM (active)
CCCCNC(=S)NCCCC,inactive,–
O=C(Cl)c1ccc(C(=O)Cl)cc1,inactive,–
C=C1C[C@H]2[C@@H]3C=C(C)C4=CC(=O)CC[C@]4(C)[C@H]3CC[C@]2(C)[C@@]1(OC(C)=O)C(C)=O,inactive,–
CCCCCCO,inactive,–
O=C(O[C@@H]1Cc2c(O)cc(O)cc2O[C@@H]1c1cc(O)c(O)c(O)c1)c1cc(O)c(O)c(O)c1,inactive,–
C=CC(=O)OCCCCCCCC(C)C,inactive,–
CCCCC(=O)O,inactive,–
O=C(O)/C=C/c1ccccc1,inactive,–
CCCCCC[C@@H](O)C/C=C\CCCCCCCC(=O)OCC(O)CO (stereo not given in full),inactive,–
Clc1cc(Cl)c(Cl)c(Cl)c1Cl,inactive,–
Fc1ccc(Br)cc1,inactive,–
CCCCCCOc1ccc(N)cc1,inactive,–
O=C1CCCCCCCCCCCN1,inactive,–
C1CNCCN1,inactive,–
CCCCCCCCCCCCc1ccc(O)cc1,–,16.3 µM (active)
CCCCCCC=O,inactive,–
CCCCCCCC(=O)OCC(COC(=O)CCCCCCC)OC(=O)CCCCCCC,inactive,–
C=C(C)OC(C)=O,inactive,–
CCCCC1C(=O)N(c2ccccc2)N(c2ccccc2)C1=O,inactive,–
O=C(Oc1ccccc1)c1ccccc1C(=O)Oc1ccccc1,inactive,–
CC(C)(C)NC(=O)[C@H]1CC[C@H]2[C@@H]3CC[C@H]4NC(=O)C=C[C@]4(C)[C@H]3CC[C@]12C,inactive,–
C=CC(=O)OCCCCCCOC(=O)C=C,inactive,–

# Molecular target: Cellular tumor antigen p53 (Homo sapiens) (UniProt P04637)
# Test: TOX21_p53_BLA_p5_ratio: Tox21 HCT-116 p53 Agonism Beta-lactamase Assay, Ratio, Phase 5 (AID 2283599)
# Summary of the method: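 HCT-116 cells carrying a p53-inducible beta-lactamase reporter were seeded at 4000 cells/well and dosed after 5 h with compound in DMSO (217-fold dilution). After 16 h at 37C, CCF4-AM substrate was added for 2 h, and the 460/530 nm emission ratio was scored as gain-of-signal versus DMSO.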
# Sequence of Cellular tumor antigen p53 (Homo sapiens) (P04637 whole entry, looked up): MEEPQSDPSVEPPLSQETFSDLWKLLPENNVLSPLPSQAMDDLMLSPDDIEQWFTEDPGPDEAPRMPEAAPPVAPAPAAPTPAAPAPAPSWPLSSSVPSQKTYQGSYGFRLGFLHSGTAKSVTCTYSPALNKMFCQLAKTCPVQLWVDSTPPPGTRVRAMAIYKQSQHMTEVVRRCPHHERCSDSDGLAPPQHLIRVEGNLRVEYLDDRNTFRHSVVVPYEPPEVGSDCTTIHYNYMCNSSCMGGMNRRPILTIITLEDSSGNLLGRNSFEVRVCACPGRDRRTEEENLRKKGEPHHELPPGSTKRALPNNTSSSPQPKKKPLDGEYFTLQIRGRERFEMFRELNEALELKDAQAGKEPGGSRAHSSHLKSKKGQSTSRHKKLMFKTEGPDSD
SMILES,outcome,AC50
Oc1ccc(/C=C/c2cc(O)cc(O)c2)cc1,inactive,–
N=C1C=CC(=C(c2ccc(N)cc2)c2ccc(N)cc2)C=C1,–,67.3 µM (active)
CC1(C)[C@@H]2CC[C@@]1(C)C(=O)C2,inactive,–
Oc1ccc(-c2ccccc2)c(Cl)c1,inactive,–
C=C(C)C(=O)OCCOC(=O)C(=C)C,inactive,–
Oc1c(Cl)cc(Cl)c(Cl)c1Cl,–,27 µM (active) and 21.1 µM (active)
O=C(O)C1CCC(C(=O)O)CC1 (stereo not given),inactive,–
O=C(Cl)c1ccc(C(=O)Cl)cc1,inactive,–
C=C1C[C@H]2[C@@H]3C=C(C)C4=CC(=O)CC[C@]4(C)[C@H]3CC[C@]2(C)[C@@]1(OC(C)=O)C(C)=O,inactive,–
O=C(O[C@@H]1Cc2c(O)cc(O)cc2O[C@@H]1c1cc(O)c(O)c(O)c1)c1cc(O)c(O)c(O)c1,inactive,–
CC(=O)CC(=O)Nc1ccccc1C,inactive,–
CC(=O)c1ccccc1O,inactive,–
CCCCC(=O)O,inactive,–
O=C(O)/C=C/c1ccccc1,inactive,–
CCCCCCCCCCCC(=O)OCC,inactive,–
Fc1ccc(Br)cc1,inactive,–
CCCCCCOc1ccc(N)cc1,inactive,–
O=C1CCCCCCCCCCCN1,inactive,–
C1CNCCN1,inactive,–
CCCCCCCCCCCCc1ccc(O)cc1,–,52.1 µM (active)
CCCCCCC=O,inactive,–
C=Cc1ccc(OC(C)=O)cc1,inactive,–
CC(C)c1cccc(C(C)C)c1N,inactive,–
CCCCCCCC(=O)OCC(COC(=O)CCCCCCC)OC(=O)CCCCCCC,inactive,–
C=C(C)OC(C)=O,inactive,–
CCCCC1C(=O)N(c2ccccc2)N(c2ccccc2)C1=O,inactive,–
O=C(Oc1ccccc1)c1ccccc1C(=O)Oc1ccccc1,inactive,–
C=CC(=O)OCCCCCCOC(=O)C=C,–,42.4 µM (active) and 63.2 µM (active)

# Test system: not listed separately
# Test: TOX21_p53_BLA_p5_viability: Viability Assessment in the Tox21 HCT-116 p53 Agonism Beta-lactamase Assay, Phase 5 (AID 2283600)
# Summary of the method: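 Seeded cells (4000/well) settle 5 h before compound addition. Plates then incubate 16 h at 37C, receive FRET substrate for 2 h, and finally CellTiter-Glo, with luminescence measured after a 30 min room-temperature incubation.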
SMILES,outcome,AC50
Oc1ccc(/C=C/c2cc(O)cc(O)c2)cc1,inactive,–
O=C(O)c1ccc2c(c1)C(=O)OC2=O,inactive,–
CC1(C)[C@@H]2CC[C@@]1(C)C(=O)C2,inactive,–
Oc1ccc(-c2ccccc2)c(Cl)c1,inactive,–
C=C(C)C(=O)OCCOC(=O)C(=C)C,inactive,–
Oc1c(Cl)cc(Cl)c(Cl)c1Cl,inactive,–
CCCCNC(=S)NCCCC,inactive,–
C=C1C[C@H]2[C@@H]3C=C(C)C4=CC(=O)CC[C@]4(C)[C@H]3CC[C@]2(C)[C@@]1(OC(C)=O)C(C)=O,inactive,–
CCCCCCO,inactive,–
O=C(O[C@@H]1Cc2c(O)cc(O)cc2O[C@@H]1c1cc(O)c(O)c(O)c1)c1cc(O)c(O)c(O)c1,inactive,–
CC(=O)CC(=O)Nc1ccccc1C,inactive,–
C=CC(=O)OCCCCCCCC(C)C,inactive,–
CCCCC(=O)O,inactive,–
O=C(O)/C=C/c1ccccc1,inactive,–
Clc1cc(Cl)c(Cl)c(Cl)c1Cl,inactive,–
CCCCCCCCCCCC(=O)OCC,inactive,–
CCCCCCOc1ccc(N)cc1,inactive,–
O=C1CCCCCCCCCCCN1,inactive,–
C1CNCCN1,inactive,–
CCCCCCCCCCCCc1ccc(O)cc1,–,24 µM (active)
CCCCCCC=O,inactive,–
C=Cc1ccc(OC(C)=O)cc1,inactive,–
CCCCCCCC(=O)OCC(COC(=O)CCCCCCC)OC(=O)CCCCCCC,inactive,–
C=C(C)OC(C)=O,inactive,–
CCCCC1C(=O)N(c2ccccc2)N(c2ccccc2)C1=O,inactive,–
CC(C)(C)NC(=O)[C@H]1CC[C@H]2[C@@H]3CC[C@H]4NC(=O)C=C[C@]4(C)[C@H]3CC[C@]12C,inactive,–
C=CC(=O)OCCCCCCOC(=O)C=C,inactive,–
